Experimental data as given in paper PMC7862700, “An all-to-all approach to the identification of sequence-specific readers for epigenetic DNA modifications on cytosine”.

Legend:
Test in all cases: DAPPL (digital affinity profiling via proximity ligation, sequencing); 10 mM Tris-HCl pH 7.5, 50 mM NaCl, 1 mM DTT, 4% glycerol, room temperature, 30 min; GST-TFs on glutathione beads, 16-mer random dsDNA library, 0.1% formaldehyde crosslink after washing; high values mean tight binding
[1] = molecular target: T1, FLI1 (Homo sapiens, UniProt Q01543 1-452); details: protein: recombinant; tags: N-terminal GST; dsDNA, one strand shown
T1 sequence: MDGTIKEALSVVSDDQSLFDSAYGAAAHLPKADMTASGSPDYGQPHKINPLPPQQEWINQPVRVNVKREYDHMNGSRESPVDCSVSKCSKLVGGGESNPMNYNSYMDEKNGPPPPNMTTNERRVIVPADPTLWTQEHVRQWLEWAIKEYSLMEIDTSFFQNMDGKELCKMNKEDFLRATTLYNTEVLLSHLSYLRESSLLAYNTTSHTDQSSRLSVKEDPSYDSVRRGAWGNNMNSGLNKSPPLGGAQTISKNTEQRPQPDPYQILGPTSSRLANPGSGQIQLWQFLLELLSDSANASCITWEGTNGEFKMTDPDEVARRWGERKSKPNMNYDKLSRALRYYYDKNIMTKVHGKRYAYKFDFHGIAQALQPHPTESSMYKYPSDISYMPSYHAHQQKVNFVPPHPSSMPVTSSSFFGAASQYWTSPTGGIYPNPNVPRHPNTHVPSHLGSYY
How it was run: (§1)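 Human transcription factors carrying a GST fusion were produced in yeast, bound to glutathione beads, tagged with DNA barcodes and pooled together with a tag-only sample. Each pool was held with 200 nmole of a random double-stranded 16-mer DNA library in Tris/NaCl/DTT/glycerol buffer for 30 min at room temperature, then washed, crosslinked in 0.1% formaldehyde, proximity-ligated with BsaI/T4 ligase (1 h, 37 °C), PCR-amplified and sequenced on an Illumina NextSeq500. Binding signal is the read frequency of each hexamer for a given factor divided by its frequency in the tag-only sample.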

[2] = molecular target: T2, ELK1 (Homo sapiens, UniProt P19419 1-428); details: protein: recombinant; tags: N-terminal GST; dsDNA, one strand shown
T2 sequence: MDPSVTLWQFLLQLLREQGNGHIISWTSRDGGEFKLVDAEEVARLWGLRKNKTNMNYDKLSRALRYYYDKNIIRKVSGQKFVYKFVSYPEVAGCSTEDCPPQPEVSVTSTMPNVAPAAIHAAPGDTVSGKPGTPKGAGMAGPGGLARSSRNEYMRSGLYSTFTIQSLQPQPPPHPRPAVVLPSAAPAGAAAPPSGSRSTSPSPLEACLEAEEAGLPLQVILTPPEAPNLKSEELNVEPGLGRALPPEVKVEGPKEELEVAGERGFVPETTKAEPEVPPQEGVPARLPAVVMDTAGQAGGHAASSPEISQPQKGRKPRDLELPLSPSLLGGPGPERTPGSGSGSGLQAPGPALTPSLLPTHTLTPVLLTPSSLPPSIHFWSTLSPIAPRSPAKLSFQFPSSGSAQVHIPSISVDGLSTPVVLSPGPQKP
How it was run: as §1

[3] = molecular target: T3, GABPA (Homo sapiens, UniProt Q06546 1-454); details: protein: recombinant; tags: N-terminal GST; dsDNA, one strand shown
T3 sequence: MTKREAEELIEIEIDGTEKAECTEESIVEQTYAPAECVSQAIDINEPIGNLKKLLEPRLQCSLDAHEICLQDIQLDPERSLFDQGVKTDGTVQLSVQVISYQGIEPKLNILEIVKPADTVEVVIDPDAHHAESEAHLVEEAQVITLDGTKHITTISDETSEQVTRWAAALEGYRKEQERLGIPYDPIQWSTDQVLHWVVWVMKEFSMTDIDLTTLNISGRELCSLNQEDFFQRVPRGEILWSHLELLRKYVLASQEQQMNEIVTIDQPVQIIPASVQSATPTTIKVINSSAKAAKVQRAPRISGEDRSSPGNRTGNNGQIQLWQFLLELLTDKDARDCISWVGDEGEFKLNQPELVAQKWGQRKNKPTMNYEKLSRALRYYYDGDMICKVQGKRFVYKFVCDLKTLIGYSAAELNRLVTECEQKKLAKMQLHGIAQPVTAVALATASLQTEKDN
How it was run: as §1

[4] = molecular target: T4, ERG (Homo sapiens, UniProt P11308 1-479); details: protein: recombinant; tags: N-terminal GST; dsDNA, one strand shown
T4 sequence: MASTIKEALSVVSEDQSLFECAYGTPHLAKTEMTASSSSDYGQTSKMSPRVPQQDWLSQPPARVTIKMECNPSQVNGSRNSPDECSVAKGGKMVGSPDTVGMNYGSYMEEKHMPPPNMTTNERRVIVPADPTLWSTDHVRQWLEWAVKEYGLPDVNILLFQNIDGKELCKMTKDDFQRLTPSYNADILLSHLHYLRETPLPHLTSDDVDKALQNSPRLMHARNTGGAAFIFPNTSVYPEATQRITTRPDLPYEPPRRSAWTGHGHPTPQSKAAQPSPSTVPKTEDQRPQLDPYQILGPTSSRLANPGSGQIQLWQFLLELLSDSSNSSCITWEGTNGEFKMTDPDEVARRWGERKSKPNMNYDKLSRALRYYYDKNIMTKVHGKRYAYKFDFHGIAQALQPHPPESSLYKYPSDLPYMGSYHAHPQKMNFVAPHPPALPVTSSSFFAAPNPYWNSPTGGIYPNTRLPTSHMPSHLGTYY
How it was run: as §1

[5] = molecular target: ELF1 (Homo sapiens, UniProt P32519 1-619); details: protein: recombinant; tags: N-terminal GST; dsDNA, one strand shown
Chain of ELF1 (P32519 whole entry): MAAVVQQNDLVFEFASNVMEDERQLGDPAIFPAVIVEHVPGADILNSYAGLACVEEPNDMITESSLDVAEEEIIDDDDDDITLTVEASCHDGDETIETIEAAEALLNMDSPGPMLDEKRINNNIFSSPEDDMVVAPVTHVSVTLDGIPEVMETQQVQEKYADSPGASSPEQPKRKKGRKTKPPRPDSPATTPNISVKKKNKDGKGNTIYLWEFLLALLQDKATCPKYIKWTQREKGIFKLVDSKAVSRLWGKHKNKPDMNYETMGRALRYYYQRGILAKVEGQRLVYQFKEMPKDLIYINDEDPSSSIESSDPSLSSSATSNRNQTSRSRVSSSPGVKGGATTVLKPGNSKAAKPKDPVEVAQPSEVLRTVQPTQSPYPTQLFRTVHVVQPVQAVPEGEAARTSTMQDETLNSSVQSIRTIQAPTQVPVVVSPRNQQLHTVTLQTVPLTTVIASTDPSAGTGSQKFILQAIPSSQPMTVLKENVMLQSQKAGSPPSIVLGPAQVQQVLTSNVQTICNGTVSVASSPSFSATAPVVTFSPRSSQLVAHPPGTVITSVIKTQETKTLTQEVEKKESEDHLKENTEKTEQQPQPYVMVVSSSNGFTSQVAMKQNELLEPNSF
How it was run: as §1

[6] = molecular target: T5, EHF (Homo sapiens, UniProt Q9NZC4 1-300); details: protein: recombinant; tags: N-terminal GST; dsDNA, one strand shown
T5 sequence: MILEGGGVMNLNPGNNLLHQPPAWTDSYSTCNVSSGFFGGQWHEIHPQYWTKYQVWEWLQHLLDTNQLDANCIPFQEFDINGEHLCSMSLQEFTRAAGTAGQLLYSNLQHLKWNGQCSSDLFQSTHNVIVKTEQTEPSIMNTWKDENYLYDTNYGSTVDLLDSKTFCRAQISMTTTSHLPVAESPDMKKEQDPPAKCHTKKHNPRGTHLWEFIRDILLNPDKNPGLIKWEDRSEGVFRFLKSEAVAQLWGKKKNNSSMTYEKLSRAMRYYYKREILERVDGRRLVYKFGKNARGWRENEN
How it was run: as §1

[7] = molecular target: SPI1 (Homo sapiens, UniProt P17947 1-270); details: protein: recombinant; tags: N-terminal GST; dsDNA, one strand shown
How it was run: as §1

[8] = molecular target: SPIB (Homo sapiens, UniProt Q01892 1-262); details: protein: recombinant; tags: N-terminal GST; dsDNA, one strand shown
Chain of SPIB (Q01892 whole entry): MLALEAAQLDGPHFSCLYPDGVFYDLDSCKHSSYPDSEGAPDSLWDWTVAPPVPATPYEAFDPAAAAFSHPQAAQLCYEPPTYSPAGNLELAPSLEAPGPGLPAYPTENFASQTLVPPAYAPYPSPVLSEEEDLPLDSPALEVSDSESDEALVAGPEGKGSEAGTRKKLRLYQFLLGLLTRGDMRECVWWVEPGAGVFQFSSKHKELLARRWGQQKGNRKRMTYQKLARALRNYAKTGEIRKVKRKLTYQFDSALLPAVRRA
How it was run: as §1

[9] = molecular target: T6, ELK3 (Homo sapiens, UniProt P41970 1-407); details: protein: recombinant; tags: N-terminal GST; dsDNA, one strand shown
T6 sequence: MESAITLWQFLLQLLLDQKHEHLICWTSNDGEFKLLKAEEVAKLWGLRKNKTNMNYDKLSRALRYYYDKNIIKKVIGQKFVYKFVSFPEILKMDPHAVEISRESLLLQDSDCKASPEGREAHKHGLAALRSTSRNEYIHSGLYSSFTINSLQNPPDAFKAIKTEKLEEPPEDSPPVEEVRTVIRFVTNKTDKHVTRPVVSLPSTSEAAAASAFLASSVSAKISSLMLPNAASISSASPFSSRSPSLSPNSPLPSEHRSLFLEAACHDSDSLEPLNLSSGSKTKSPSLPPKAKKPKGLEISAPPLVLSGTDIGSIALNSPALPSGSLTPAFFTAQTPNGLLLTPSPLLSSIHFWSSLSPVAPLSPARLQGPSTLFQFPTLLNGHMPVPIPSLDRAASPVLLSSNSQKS
How it was run: as §1

[10] = molecular target: T7, FEV (Homo sapiens, UniProt Q99581 1-238); details: protein: recombinant; tags: N-terminal GST; dsDNA, one strand shown
T7 sequence: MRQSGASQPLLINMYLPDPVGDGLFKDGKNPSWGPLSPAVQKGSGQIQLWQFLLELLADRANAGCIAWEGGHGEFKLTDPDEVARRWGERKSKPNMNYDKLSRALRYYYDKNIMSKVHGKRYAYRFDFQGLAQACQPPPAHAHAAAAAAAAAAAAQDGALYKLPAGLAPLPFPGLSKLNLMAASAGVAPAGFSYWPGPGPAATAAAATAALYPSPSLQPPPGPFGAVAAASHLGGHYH
How it was run: as §1

[11] = molecular target: ETV5 (Homo sapiens, UniProt P41161 1-510); details: protein: recombinant; tags: N-terminal GST; dsDNA, one strand shown
Chain of ETV5 (P41161 whole entry): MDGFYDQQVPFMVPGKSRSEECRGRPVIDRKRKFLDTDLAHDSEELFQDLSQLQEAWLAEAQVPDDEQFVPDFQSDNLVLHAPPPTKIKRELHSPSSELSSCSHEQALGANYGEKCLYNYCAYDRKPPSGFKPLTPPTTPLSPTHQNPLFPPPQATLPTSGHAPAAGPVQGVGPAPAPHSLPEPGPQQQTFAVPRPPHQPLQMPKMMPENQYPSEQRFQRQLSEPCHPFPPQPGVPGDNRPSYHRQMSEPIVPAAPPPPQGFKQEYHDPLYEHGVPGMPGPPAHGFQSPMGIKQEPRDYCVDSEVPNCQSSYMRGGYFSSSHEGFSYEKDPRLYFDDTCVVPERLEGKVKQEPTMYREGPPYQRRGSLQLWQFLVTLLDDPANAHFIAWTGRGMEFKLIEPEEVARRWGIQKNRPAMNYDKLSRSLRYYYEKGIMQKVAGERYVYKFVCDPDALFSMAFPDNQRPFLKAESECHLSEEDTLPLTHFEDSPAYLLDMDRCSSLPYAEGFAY
How it was run: as §1

[12] = molecular target: HSF1 (Homo sapiens, UniProt Q00613 1-529); details: protein: recombinant; tags: N-terminal GST; chain copies: 3; dsDNA, one strand shown
Chain of HSF1 (Q00613 whole entry): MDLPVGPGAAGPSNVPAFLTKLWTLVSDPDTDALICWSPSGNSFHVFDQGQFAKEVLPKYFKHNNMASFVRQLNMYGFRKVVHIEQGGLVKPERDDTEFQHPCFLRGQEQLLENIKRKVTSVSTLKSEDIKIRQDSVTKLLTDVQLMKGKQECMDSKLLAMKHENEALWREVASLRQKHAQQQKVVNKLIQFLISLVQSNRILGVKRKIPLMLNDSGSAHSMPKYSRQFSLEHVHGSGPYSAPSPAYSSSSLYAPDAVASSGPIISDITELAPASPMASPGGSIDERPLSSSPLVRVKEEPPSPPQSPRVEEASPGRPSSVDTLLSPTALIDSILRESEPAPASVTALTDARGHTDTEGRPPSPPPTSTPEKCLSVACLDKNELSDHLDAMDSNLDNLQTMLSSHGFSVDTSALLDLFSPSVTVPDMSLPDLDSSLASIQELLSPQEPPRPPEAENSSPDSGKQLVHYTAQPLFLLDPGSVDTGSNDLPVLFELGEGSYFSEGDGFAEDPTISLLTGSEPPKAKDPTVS
How it was run: as §1

[13] = molecular target: T8, SPIC (Homo sapiens, UniProt Q8N5J4 1-248); details: protein: recombinant; tags: N-terminal GST; dsDNA, one strand shown
T8 sequence: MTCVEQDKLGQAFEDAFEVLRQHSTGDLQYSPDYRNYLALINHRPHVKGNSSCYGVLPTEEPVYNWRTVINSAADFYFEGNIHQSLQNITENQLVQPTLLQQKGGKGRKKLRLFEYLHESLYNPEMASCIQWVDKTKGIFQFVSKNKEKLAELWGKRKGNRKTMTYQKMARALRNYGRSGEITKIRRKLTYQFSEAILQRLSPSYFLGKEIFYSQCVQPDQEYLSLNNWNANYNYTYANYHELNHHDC
How it was run: as §1

[14] = molecular target: ELF4 (Homo sapiens, UniProt Q99607 1-663); details: protein: recombinant; tags: N-terminal GST; dsDNA, one strand shown
Chain of ELF4 (Q99607 whole entry): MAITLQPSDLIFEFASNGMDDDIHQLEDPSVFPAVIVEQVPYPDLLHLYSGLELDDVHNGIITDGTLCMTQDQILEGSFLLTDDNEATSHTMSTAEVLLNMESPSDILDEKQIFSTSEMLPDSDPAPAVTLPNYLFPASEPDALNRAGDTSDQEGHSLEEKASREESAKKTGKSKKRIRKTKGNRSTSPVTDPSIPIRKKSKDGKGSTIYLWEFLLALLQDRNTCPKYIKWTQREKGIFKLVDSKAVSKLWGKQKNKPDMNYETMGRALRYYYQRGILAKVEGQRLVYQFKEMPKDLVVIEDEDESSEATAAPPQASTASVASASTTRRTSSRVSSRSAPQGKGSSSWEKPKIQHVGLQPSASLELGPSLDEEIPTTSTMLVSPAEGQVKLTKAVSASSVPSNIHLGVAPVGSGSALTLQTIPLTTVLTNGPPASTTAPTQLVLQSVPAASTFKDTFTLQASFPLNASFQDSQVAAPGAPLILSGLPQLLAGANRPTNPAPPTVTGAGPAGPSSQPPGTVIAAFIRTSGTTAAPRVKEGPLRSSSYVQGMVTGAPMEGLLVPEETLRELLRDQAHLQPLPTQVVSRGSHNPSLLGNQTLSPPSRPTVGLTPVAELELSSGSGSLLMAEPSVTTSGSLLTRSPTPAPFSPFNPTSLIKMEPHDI
How it was run: as §1

[15] = molecular target: T9, ELK4 (Homo sapiens, UniProt P28324-2 1-405); details: protein: recombinant; tags: N-terminal GST; dsDNA, one strand shown
T9 sequence: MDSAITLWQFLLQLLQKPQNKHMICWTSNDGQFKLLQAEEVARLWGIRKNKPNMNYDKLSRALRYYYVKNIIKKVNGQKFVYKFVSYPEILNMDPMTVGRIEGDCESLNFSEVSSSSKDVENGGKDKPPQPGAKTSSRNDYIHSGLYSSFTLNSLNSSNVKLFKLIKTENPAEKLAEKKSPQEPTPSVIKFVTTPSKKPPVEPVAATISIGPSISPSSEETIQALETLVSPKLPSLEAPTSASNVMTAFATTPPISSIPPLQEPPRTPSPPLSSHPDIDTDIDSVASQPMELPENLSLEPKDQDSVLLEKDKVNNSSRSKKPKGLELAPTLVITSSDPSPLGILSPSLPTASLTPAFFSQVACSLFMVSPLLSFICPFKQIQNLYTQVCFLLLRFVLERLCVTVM
How it was run: as §1

[16] = molecular target: T10, ETV2 (Homo sapiens, UniProt O00321 1-342); details: protein: recombinant; tags: N-terminal GST; dsDNA, one strand shown
T10 sequence: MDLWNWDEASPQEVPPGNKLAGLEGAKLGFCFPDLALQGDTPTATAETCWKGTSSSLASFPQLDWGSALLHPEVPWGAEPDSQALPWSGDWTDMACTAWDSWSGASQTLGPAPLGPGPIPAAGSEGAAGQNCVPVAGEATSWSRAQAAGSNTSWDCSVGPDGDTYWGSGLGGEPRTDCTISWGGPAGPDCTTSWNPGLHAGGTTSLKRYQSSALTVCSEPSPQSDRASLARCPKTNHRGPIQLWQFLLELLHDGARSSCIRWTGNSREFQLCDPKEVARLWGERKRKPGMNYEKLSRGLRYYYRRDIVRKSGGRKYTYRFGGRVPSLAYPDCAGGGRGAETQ
How it was run: as §1

[17] = molecular target: T11, ELF3 (Homo sapiens, UniProt P78545 1-371); details: protein: recombinant; tags: N-terminal GST; dsDNA, one strand shown
T11 sequence: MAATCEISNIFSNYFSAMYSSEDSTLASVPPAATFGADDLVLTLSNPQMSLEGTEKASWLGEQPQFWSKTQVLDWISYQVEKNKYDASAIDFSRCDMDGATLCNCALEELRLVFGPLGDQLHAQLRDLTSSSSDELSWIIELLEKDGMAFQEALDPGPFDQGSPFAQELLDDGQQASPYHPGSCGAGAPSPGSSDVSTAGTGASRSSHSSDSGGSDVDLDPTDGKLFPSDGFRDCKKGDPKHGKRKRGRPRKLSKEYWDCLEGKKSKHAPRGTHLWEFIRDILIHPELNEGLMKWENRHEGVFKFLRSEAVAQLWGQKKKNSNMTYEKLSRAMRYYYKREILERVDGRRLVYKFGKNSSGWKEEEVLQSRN
How it was run: as §1

[18] = molecular target: CRX (Homo sapiens, UniProt O43186 1-299); details: protein: recombinant; tags: N-terminal GST; dsDNA, one strand shown
Chain of CRX (O43186 whole entry): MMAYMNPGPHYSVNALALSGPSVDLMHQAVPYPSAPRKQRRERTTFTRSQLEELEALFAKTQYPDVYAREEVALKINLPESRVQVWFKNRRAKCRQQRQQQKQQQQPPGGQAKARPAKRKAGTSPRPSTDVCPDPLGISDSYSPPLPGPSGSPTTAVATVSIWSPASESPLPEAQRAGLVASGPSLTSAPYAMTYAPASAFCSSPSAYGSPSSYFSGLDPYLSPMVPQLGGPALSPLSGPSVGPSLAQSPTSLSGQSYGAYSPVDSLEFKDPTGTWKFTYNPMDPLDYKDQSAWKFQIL
How it was run: as §1

[19] = molecular target: ETV1 (Homo sapiens, UniProt P50549 1-477); details: protein: recombinant; tags: N-terminal GST; dsDNA, one strand shown
Chain of ETV1 (P50549 whole entry): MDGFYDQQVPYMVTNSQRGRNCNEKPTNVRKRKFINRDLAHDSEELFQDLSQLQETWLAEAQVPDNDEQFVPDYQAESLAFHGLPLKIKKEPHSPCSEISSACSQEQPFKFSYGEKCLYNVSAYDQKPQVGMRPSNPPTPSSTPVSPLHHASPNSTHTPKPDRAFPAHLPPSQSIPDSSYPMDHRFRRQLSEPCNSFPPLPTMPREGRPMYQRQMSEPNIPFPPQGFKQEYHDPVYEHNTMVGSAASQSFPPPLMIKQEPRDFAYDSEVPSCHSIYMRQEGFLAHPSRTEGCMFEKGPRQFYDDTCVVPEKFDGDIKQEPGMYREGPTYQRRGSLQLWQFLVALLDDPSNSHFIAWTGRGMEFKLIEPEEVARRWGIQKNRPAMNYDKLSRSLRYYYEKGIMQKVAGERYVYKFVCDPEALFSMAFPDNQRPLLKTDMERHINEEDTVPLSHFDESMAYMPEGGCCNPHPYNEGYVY
How it was run: as §1

## TACGGC
[1]
  binding signal: 1.18 fold enrichment (6-mer frequency, TF over GST control)
[2]
  binding signal: 1.25 fold enrichment (6-mer frequency, TF over GST control)
[3]
  binding signal: 1.23 fold enrichment (6-mer frequency, TF over GST control)
[4]
  binding signal: 1.24 fold enrichment (6-mer frequency, TF over GST control)
[5]
  binding signal: 1.18 fold enrichment (6-mer frequency, TF over GST control)
[6]
  binding signal: 1.2 fold enrichment (6-mer frequency, TF over GST control)
[7]
  binding signal: 1.18 fold enrichment (6-mer frequency, TF over GST control)
[8]
  binding signal: 1.25 fold enrichment (6-mer frequency, TF over GST control)
[9]
  binding signal: 1.16 fold enrichment (6-mer frequency, TF over GST control)
[10]
  binding signal: 1.15 fold enrichment (6-mer frequency, TF over GST control)
[11]
  binding signal: 1.15 fold enrichment (6-mer frequency, TF over GST control)
[12]
  binding signal: 1.02 fold enrichment (6-mer frequency, TF over GST control)
[13]
  binding signal: 1.05 fold enrichment (6-mer frequency, TF over GST control)
[14]
  binding signal: 1.28 fold enrichment (6-mer frequency, TF over GST control)
[15]
  binding signal: 1.19 fold enrichment (6-mer frequency, TF over GST control)
[16]
  binding signal: 1.12 fold enrichment (6-mer frequency, TF over GST control)
[17]
  binding signal: 1.14 fold enrichment (6-mer frequency, TF over GST control)
[18]
  binding signal: 1.2 fold enrichment (6-mer frequency, TF over GST control)
[19]
  binding signal: 1.14 fold enrichment (6-mer frequency, TF over GST control)
